Experimental data from PubChem BioAssay (NCI).
Compounds without any hit were thinned out: in the full panel of roughly 83,000, 20% have a hit.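 Cells were grown in 96-well plates and exposed to the test compound at a single concentration for 48 hours; results are reported as percent growth, with values below 10 considered active.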 A number with no mark means an inactive call. Active and inactive are the calls of the source.

How the values were obtained:
Assay in all cases: NCI-60 one-dose screen, 48 h (100 = growth as untreated, 0 = no growth, -100 = all killed)
Details in all cases: 10 µM unless noted
NCI-H23 lung = test system: NCI-H23 lung
NCI-H226 lung = test system: NCI-H226 lung
NCI-H322M lung = test system: NCI-H322M lung
HOP-62 NSCLC = test system: HOP-62 NSCLC
NCI-H460 lung = test system: NCI-H460 lung
HOP-92 NSCLC = test system: HOP-92 NSCLC
NCI-H522 lung = test system: NCI-H522 lung
A549/ATCC NSCLC = test system: A549/ATCC NSCLC
786-0 renal = test system: 786-0 renal
COLO 205 colon = test system: COLO 205 colon
DU-145 prostate = test system: DU-145 prostate
K-562 leukemia = test system: K-562 leukemia
MDA-MB-231 breast = test system: MDA-MB-231 breast
RXF 393 renal = test system: RXF 393 renal
SF-268 CNS = test system: SF-268 CNS
SF-295 CNS = test system: SF-295 CNS
SF-539 CNS = test system: SF-539 CNS
UACC-257 melanoma = test system: UACC-257 melanoma
M14 melanoma = test system: M14 melanoma
MALME-3M melanoma = test system: MALME-3M melanoma

| SMILES | growth (NCI-H23 lung) | growth (NCI-H226 lung) | growth (NCI-H322M lung) | growth (HOP-62 NSCLC) | growth (NCI-H460 lung) | growth (HOP-92 NSCLC) | growth (NCI-H522 lung) | growth (A549/ATCC NSCLC) | growth (786-0 renal) | growth (COLO 205 colon) | growth (DU-145 prostate) | growth (K-562 leukemia) | growth (MDA-MB-231 breast) | growth (RXF 393 renal) | growth (SF-268 CNS) | growth (SF-295 CNS) | growth (SF-539 CNS) | growth (UACC-257 melanoma) | growth (M14 melanoma) | growth (MALME-3M melanoma) |
| --- | --- | --- | --- | --- | --- | --- | --- | --- | --- | --- | --- | --- | --- | --- | --- | --- | --- | --- | --- | --- |
| OCCNc1nccc(N2CCN(c3ccnc4cc(Cl)ccc34)CC2)n1 | 80.5% | 92.2% | 84.2% | 56.3% | 96.8% | 88.7% | 65.2% | 80.6% | 92.8% | 65.6% | 98.8% | 24.2% | 54.9% | 77.1% | 82.7% | 58% | 79.6% | 84% | 68.7% |  |
| CCOc1cc2c(cc1OCC)C(c1cc(OC)c(O)cc1Cl)NCC2 (stereo not drawn) | 96.7% | 100% | 110% | 98.1% | 98.4% | 114% | 102% | 88.6% | 84.1% | -37.4% (active) | 110% | 53.3% | 88.6% | 85.1% | 100% |  | 101% | 99.2% | 80.2% | 55.2% |
| Cn1c(O)c(N=NC(=O)c2cc(-c3ccccc3)on2)c2ccccc21 | 88.5% | 88.4% | 108% | 102% | 100% | 105% | 89.9% | 108% | 100% | 130% | 107% | 116% | 95.6% | 104% | 100% | 99.8% | 99.9% | 119% | 101% | 88.7% |
| O=C(COc1cccc(/C=C2\COc3ccccc3C2=O)c1)Nc1nccs1 | 13.4% | 95.4% | 99.3% | 83.3% | 87.9% | -3.51% (active) | -30.5% (active) | 101% | 95.5% | 87.3% | 96.6% | -80.5% (active) | 83.7% | 48.3% | 70.1% | 112% | 83.7% | 86% | -78.2% (active) | 54.2% |
| CN(C)CCCNc1c2ccccc2nc2ccccc12 | 93.3% | 81.1% | 110% | 88.1% | 97.7% | 180% | 93.7% | 96.2% | 88.6% | 100% | 101% | 96.8% | 85.2% | 56.4% | 92.9% |  | 89.6% | 104% | 98% | 100% |
| COc1ccc(-c2nc3ccc(-c4nc5ccc(N6CCN(c7ccccc7)CC6)cc5[nH]4)cc3[nH]2)cc1OC | -21.4% (active) | 69.9% | -2.95% (active) | 27% | -6.7% (active) | 13.6% | -33% (active) | -56.2% (active) | -79.8% (active) | -70.9% (active) | -42.4% (active) | -31.7% (active) | -22% (active) | -37.1% (active) | 11.4% | 22.1% | 17.5% | -19.8% (active) | 1.2% (active) | -63.8% (active) |
| CSc1nc(Nc2cccc(NC(=O)/C(C#N)=C/c3c(Cl)cccc3Cl)c2)c(C#N)c(-c2cccc([N+](=O)[O-])c2)n1 | 57.9% | 64.9% | 85.5% | 89.7% | 71.7% | 59.8% | 38.8% | 92% | 54% | 76% | 58% | 20.4% | 52.5% | 68.3% | 59.6% | 92% | 65.2% | 73.5% | 22.6% | 96.5% |
| Cc1oc(-c2ccc(Cl)cc2Cl)cc1C(=O)Nc1nccs1 | 87.4% | 62.6% | 91.1% | 85.4% | 60.7% | 110% | 89.7% | 51.8% | 90.7% | 87.9% | 104% | 95.1% | 83.2% | 88.2% | 100% | 87% | 95.9% | 114% | 99.5% | 85.1% |
| O=C(/C=C/c1cccc([N+](=O)[O-])c1)c1ccc(O)c(CN2CCN(c3cc4c(cc3F)c(=O)c(C(=O)O)cn4C3CC3)CC2)c1 | 37.3% | 60.8% | 61.4% | 43.7% | 37.1% | 59% | 16.3% | 32.2% | -11.2% (active) | 60.1% | 22% | 6.49% (active) | 54.4% | -12.4% (active) | 43.2% | 50.1% | 12% | 63.1% | 9.3% (active) | 78.2% |
| OC(c1cc2cc(Cl)c(Cl)cc2c2cc(C(F)(F)F)ccc12)C1CCCCN1 (stereo not drawn) | -52.9% (active) | -72.3% (active) | -8.7% (active) | -80.7% (active) | -71.8% (active) | -70.9% (active) | -78.4% (active) | -84% (active) | -78.1% (active) | -88.2% (active) | -86.2% (active) | -63.5% (active) | -71.3% (active) | -96.2% (active) | -88.6% (active) |  | -57.9% (active) | -73% (active) | -80.9% (active) | -17.6% (active) |
| CCn1c(Cc2ccccc2Nc2c(Cl)cccc2Cl)nnc1SCC(=O)NN1C(=O)/C(=C/c2cc(OC)c(O)c(OC)c2)SC1=S | 48.3% | 40.7% | 42.2% | 29.9% | 22.1% | 11.1% | -1.58% (active) | 60.9% | 26.3% | 44.9% | 48.8% | 19.4% | 60.9% | 12.9% | 36.4% | 23.5% | 13% | 63.7% | 19.5% | 40.4% |
| N#Cc1c(N)n(CCNC(=O)c2ccccc2)c2nc3ccccc3nc12 | 103% | 97.2% | 121% | 111% | 117% | -17.4% (active) | 84.2% | 105% | 92% | 115% | 134% | 87.8% | 112% |  | 106% | 121% | 121% | 97.9% | 112% | 120% |
| NC(=O)c1cc(Cl)ccc1NC(=O)/C=C/c1ccccc1 | 60.3% | 63.6% | 45.1% | 84.9% | 12.1% | 58.7% | 4.73% (active) | 17.8% | 56.8% | -43.3% (active) | -0.745% (active) | 11.6% | 39.2% | -11.1% (active) | 46.1% |  | -6.33% (active) | 46.2% | 28.1% | 67% |
| Cc1nn(-c2ccc(F)cc2)c2ncnc(Nc3ccc(NC(=O)Nc4ccc(Cl)c(C(F)(F)F)c4)cc3)c12 | 22.4% | 58% | 67.5% | 45% | 10.9% | -8.33% (active) | 12.1% | 50.7% | 40.7% | 4.15% (active) | 41.8% | 15.3% | 71.6% | 19.4% | 66% | 6.74% (active) | 48.2% | 26.8% | 38.1% | 34% |
| NC(=NCCCOc1ccc(Cl)cc1)Nc1ccc(C(F)(F)F)cc1 | 33.4% | 97.5% | 34.9% | 48.3% | 18.4% | 20.9% | 42.5% | 49.4% | 53.4% | -67.1% (active) | 20.4% |  | 10.1% | 71.4% | 46% | 43.9% | 48.7% | 11.7% | -47.8% (active) | -49.3% (active) |
